In assay [1] the test system is Zika virus NS2B-NS3 protease (linked construct). Description: Primary screen NINDS Rhodamine qHTS for Zika virus inhibitors (AID 1347160). Note: nearly all actives have a fitted effect of over 55% in size. In outline: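 Purified NS2B-NS3 protease with the NS2B hydrophilic domain joined by a flexible linker (25 nM) in 10 mM Tris-HCl pH 8.0, 0.01% Tween 20, preincubated 15 min at RT with compound; Rhodamine110 peptide substrate 1.5 µM; fluorescence change over 15 min; 4-parameter Hill fit.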
On the technique in general: qHTS replaces the single test concentration by a dilution series.

Assay [2] deals with Calcium and integrin-binding protein 1 (Homo sapiens) (UniProt Q99828). Description: Primary qHTS for Identification of Calcium Integrin Binding Protein 1 (CIB1) Competitor (AID 1508620).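 Note: GST tagged CIB1 binding a fluorescein labelled alphaIIb integrin peptide tracer; top concentration of the series differs between compounds; % is set by controls: 0 for no effect and ±100 for the full control effect.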 In outline:
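Fluorescence polarization competition: GST-tagged CIB1 (1 uM final) preincubated with compound 15 min at room temperature, then FITC-labelled alphaIIb peptide (100 nM final) added. After 15 min at room temperature, polarization read at Ex 480/Em 540.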

Assay [3] is described as follows: Primary qHTS for inhibitors of nuclear receptor binding SET domain protein 2 (NSD2) in an isogenic RCH-ACV NSD2 p.E1099K mutant (9B) (AID 1645876). Note: nearly all actives have a fitted effect of over 70% in size. Note: potency is the fitted concentration of half-maximal effect.
Assay [4] concerns the target Glutathione peroxidase 1 (Homo sapiens) (UniProt P07203). Description: Primary qHTS Assay for Inhibitors of Recombinant Selenoprotein Glutathione Peroxidase 1 (GPX1) (AID 1845191). Note: nearly all actives have a fitted effect of over 65% in size. In outline:
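GR-coupled assay: compounds preincubated 30 min at room temperature with GPX1, then reaction started with CHP; final 10 nM GPX1, 1 mM GSH, 0.5 mM CHP, 0.5 mM NADPH, 100 nM GR, 0.01% BSA, pH 7.5 Tris buffer. NADPH fluorescence (340/450 nm) read at 0 and 15 min.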

Assay [5] addresses Phospholipid hydroperoxide glutathione peroxidase GPX4 (Homo sapiens) (UniProt P36969). Description: Primary qHTS Assay for Inhibitors of Recombinant Selenoprotein Glutathione Peroxidase 4 (GPX4) (AID 1845192). Note: nearly all actives have a fitted effect of over 65% in size. In short, it runs like this:
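GR-coupled assay: recombinant GPX4 preincubated 30 min with compound at room temperature; final 200 nM GPX4, 1 mM GSH, 0.5 mM cumene hydroperoxide, 0.5 mM NADPH, 100 nM GR, 0.01% BSA, pH 7.5 Tris. NADPH fluorescence (340/450 nm) read at 0 and 15 min.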

Assay [6] has as its target Luciferin 4-monooxygenase (Photinus pyralis) (UniProt P08659). Description: Primary firefly luciferase (FLuc) qHTS assay for identification of artifact compounds. (AID 1845220).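 Note: plate controls were DMSO vehicle for no effect and no enzyme for full effect; nearly all actives have a fitted effect of over 60% in size.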 The settings on record: outcome: dose series up to 54.1 µM unless noted. In short, it runs like this:
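Enzymatic FLuc inhibition assay: compounds pre-exposed to luciferin/ATP (10 uM each) for 15 min, then purified P. pyralis enzyme at 10 nM added. Read-out: luminescence at 5 min.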

Assay [7] in a line: Primary fluorescence-based thiol-reactive (MSTI) qHTS assay for identification of artifact compounds. (AID 1845221). Note: nearly all actives have a fitted effect of over 65% in size. In short, it runs like this: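 Compounds were incubated 1 h at room temperature in the dark with the MSTI probe (4 uM) in PBS pH 7.4, 2% DMSO. Signals were normalized between Acetyl-MSTI and MSTI.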
Assay [8] has as its system Nanoluciferase (engineered Oplophorus gracilirostris luciferase). Description: Primary Nanoluciferase (NLuc) qHTS assay for identification of artifact compounds. (AID 1845222).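 Note: NLuc secreted into diluted conditioned medium of S16 cells; 0% = DMSO and -100% = no enzyme.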 In outline: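 S16 cell supernatant NLuc, 1:55; cpds qHTS; 15 min RT dark; Nano-Glo substrate 1:100, 5 min; luminescence; Hill fit of % inhibition.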
Assay [9] concerns CRL-7250. Description: Cytotoxic Profiling of Annotated Libraries Using Quantitative High-Throughput Screening (AID 1296008). For max response: % is set by controls: 0 for no effect and ±100 for the full control effect. Note: nearly all actives have a fitted effect of over 60% in size. Note: potency is the fitted concentration of half-maximal effect. As to conditions: Five cell lines viability, CellTiter-Glo ATP luminescence, 48-72 h; max response: active compounds read low. In outline: (§1)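 Cells exposed to compounds for 48 or 72 hr at 37 degrees Celsius. Viability read as ATP-coupled luminescence with CellTiter-Glo after 10 min at room temperature.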
On the technique in general: Cellular ATP, detected with luciferase, serves as a proxy for viable cell number.

In assay [10] the test system is HEK293. Described as above. As to conditions: Five cell lines viability, CellTiter-Glo ATP luminescence, 48-72 h; max response: active compounds read low. In outline: as §1
The subject of assay [11] is HaCat. Described as above. As to conditions: Five cell lines viability, CellTiter-Glo ATP luminescence, 48-72 h; max response: active compounds read low. In outline:
as §1

Assay [12] deals with NIH3T3. The description is as above. As to conditions: Five cell lines viability, CellTiter-Glo ATP luminescence, 48-72 h; max response: active compounds read low. In short, it runs like this: as §1
Assay [13] deals with C33A. Description: Primary qHTS to identify gynecologic anti-cancer compounds using libraries of approved drugs and bioactive compounds (AID 1345084). Note: nearly all actives have a fitted effect of over 55% in size. Note: potency is the fitted concentration of half-maximal effect. The settings on record: Gynecologic cancer cell panel viability, ATPlite luminescence, 48 h; series mostly up to 57.5 µM. In outline: (§2)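 Luminescence from the ATPlite ATP-monitoring reagent indicates viable cell number; lower signal means cytotoxicity. Cells received compound 16 h after seeding and were exposed for 48 h across five concentrations.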

Assay [14] has as its system CASKI. Described as above. As to conditions: Gynecologic cancer cell panel viability, ATPlite luminescence, 48 h; series mostly up to 57.5 µM. In outline: as §2
The test system of assay [15] is Es-2. Described as above. As to conditions: Gynecologic cancer cell panel viability, ATPlite luminescence, 48 h; series mostly up to 57.5 µM. In short, it runs like this: as §2
For assay [16], the system named is Hek293T. Described as above. The settings on record: Gynecologic cancer cell panel viability, ATPlite luminescence, 48 h, control line for the selectivity index; series mostly up to 57.5 µM. In outline: as §2
The test system of assay [17] is OV90. Described as above. The settings on record: Gynecologic cancer cell panel viability, ATPlite luminescence, 48 h; series mostly up to 57.5 µM. In short, it runs like this: as §2
The test system of assay [18] is PA-1. The description is as above. The settings on record: Gynecologic cancer cell panel viability, ATPlite luminescence, 48 h; series mostly up to 57.5 µM. In outline:
as §2

Assay [19] relates to Tov-21-G. Described as above. The settings on record: Gynecologic cancer cell panel viability, ATPlite luminescence, 48 h; series mostly up to 57.5 µM. In short, it runs like this: as §2
Assay [20] has as its system Tov112D. The assay is described as above. The settings on record: Gynecologic cancer cell panel viability, ATPlite luminescence, 48 h; series mostly up to 57.5 µM. In outline:
as §2

Values without a mark were called inactive. Results filed as inconclusive are left out. Active and inactive are the calls of the source. Calls come from the whole dose curve; as a rule, active = well fitted curve in the direction sought with a large enough effect; inconclusive = small, poorly fitted or top-dose-only effect, or another doubt; inactive = no such curve, though single readings can be large; an effect the other way counts as inactive or inconclusive.

Sequence of Phospholipid hydroperoxide glutathione peroxidase GPX4 (Homo sapiens) (P36969 whole entry, looked up): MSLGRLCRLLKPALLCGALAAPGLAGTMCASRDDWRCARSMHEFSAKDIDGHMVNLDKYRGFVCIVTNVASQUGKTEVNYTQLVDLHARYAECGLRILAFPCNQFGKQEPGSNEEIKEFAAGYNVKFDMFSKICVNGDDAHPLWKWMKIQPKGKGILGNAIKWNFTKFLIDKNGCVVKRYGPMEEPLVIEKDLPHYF
Sequence of Glutathione peroxidase 1 (Homo sapiens) (P07203 whole entry, looked up): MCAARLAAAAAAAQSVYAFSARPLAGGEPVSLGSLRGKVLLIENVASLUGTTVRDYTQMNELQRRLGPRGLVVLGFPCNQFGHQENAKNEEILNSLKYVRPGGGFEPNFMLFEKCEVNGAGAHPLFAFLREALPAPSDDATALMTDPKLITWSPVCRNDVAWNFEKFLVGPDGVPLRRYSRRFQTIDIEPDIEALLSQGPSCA
Sequence of Calcium and integrin-binding protein 1 (Homo sapiens) (Q99828 whole entry, looked up): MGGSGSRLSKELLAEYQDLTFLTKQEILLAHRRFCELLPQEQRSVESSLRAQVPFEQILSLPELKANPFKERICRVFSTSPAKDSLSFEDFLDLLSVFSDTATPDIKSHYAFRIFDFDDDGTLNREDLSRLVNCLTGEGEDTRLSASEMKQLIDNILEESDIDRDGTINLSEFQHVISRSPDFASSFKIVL

As for `CNC(=O)c1cc(C#N)cc(C)c1NC(=O)c1cc(Br)nn1-c1ncccc1Cl`, the Potency result in assay [1], in [2], in [3], in [4], in assay [5] and in assay [7] was “inactive” throughout. For the same compound, the Potency result in [8], in [13], in assay [14], in [15], in assay [16] and in assay [17] was “inactive” throughout. In addition, the Potency result in assay [18], in assay [19] and in assay [20] was “inactive” each time. The result in [6] was inactive. In addition, the max response was 0.534% in assay [9], -17.6% in assay [11] and -18.9% in assay [12]. In addition, the Potency in assay [10] was 13000 nM (active).
As for `C[C@]12CC[C@H]3[C@@H](CCC4=C/C(=N/OCC(=O)O)CC[C@@]43C)[C@@H]1CC[C@@H]2O`, the Potency result in assay [1], in assay [2], in [3], in assay [4], in assay [5] and in assay [7] was “inactive” in each case. Moreover, the Potency entry in assay [8], in [13], in assay [14], in assay [15], in assay [16] and in assay [17] was “inactive” in each case. Moreover, the Potency entry in assay [18], in assay [19] and in assay [20] was “inactive” throughout. For the same compound, the call in [6] was inactive. Also, the max response was -2.05% in [9], -5.05% in assay [10], -24.1% in [11] and 3.02% in assay [12].
For `CN1C(=O)CN=C(c2ccccc2Cl)c2cc(Cl)ccc21`, the Potency result in [1], in assay [3], in assay [4], in assay [5], in [7] and in [8] was “inactive” in each case. Also, the Potency result in assay [13], in assay [14], in assay [15], in assay [16], in assay [17] and in assay [18] was “inactive” throughout. In addition, the Potency entry in [19] and in assay [20] was “inactive” each time. Besides, the outcome in [6] and in assay [9] was inactive. Further, the results for the max response in [10], in assay [11] and in assay [12] were -5.69%, 2.59% and 4.35%, respectively.
With `C[C@@H]1CCC/C=C/[C@H]2C[C@@H](O)C[C@@H]2[C@@H](O)/C=C/C(=O)O1`, the Potency entry in assay [1], in [2], in assay [5], in [7] and in assay [8] was “inactive” throughout. For the same compound, the Potency in assay [3] was 290 nM (active); in [9] it was 206 nM (active); in assay [10], 920 nM (active); in assay [11] it was 259 nM (active); in assay [12], 4110 nM (active); in assay [13], 891 nM (active). Further, the Potency in assay [14] was 1260 nM (active); in assay [15], 501 nM (active); in assay [16], 1000 nM (active); in assay [17], 316 nM (active); in assay [18], 447 nM (active); in assay [19], 1120 nM (active). The Potency in assay [20] is 1000 nM (active).
`COC(=O)CC1CC2(C(=O)c3c(O)cccc3C2(O)C(=O)OC)C(C)O1` (stereo unspecified): the Potency result in assay [1], in [2], in assay [3], in assay [4], in assay [5] and in [8] was “inactive” throughout. The Potency result in assay [13], in assay [14], in [15], in assay [16], in [17] and in assay [18] was “inactive” each time. The Potency result in [19] and in assay [20] was “inactive” throughout. The call in [6] and in [11] was inactive. For the same compound, the values for the max response in [9], in [10] and in assay [12] were 2.33%, -1.89% and 4.05%, respectively.

For the origin of these results see PubChem BioAssay (NCATS).
